Screening results (PubChem BioAssay)
SARS PLP yeast – qHTS of Yeast-based Assay for SARS-CoV PLP; Potency, µM (series often up to 32.9 µM), usual class: activators; S. cerevisiae expressing SARS-CoV PLpro, growth rescue; hit rate 0.19% among 330,000; AID 485353, 2010; calls by dose curve; further: nearly all actives have a fitted effect of over 55% in size
Pf growth 96h – Primary qHTS for delayed death inhibitors of the malarial parasite plastid, 96 hour incubation; Potency, µM (series often up to 28.7 µM), most hits filed as inhibitors; P. falciparum luciferase reporter growth, 96 h; hit rate 6.9% among 320,000
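96 h incubation, 37 C, 5% CO2, of luciferase-reporter P. falciparum-infected RBCs (2% hematocrit, 0.05% parasitemia final) with test compounds; endpoint luminescence.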
Pf growth 48h – Primary qHTS for delayed death inhibitors of the malarial parasite plastid, 48 hour incubation; P. falciparum luciferase growth in erythrocytes, 48 h; Potency, µM (titrated, usually from 28.7 µM), hits mostly inhibitors; hit rate 5.9% among 310,000; AID 504832, 2011
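Luminescence readout; reporter = integrated firefly luciferase in P. falciparum. RBC culture at 2% hematocrit, 0.1% parasitemia final, 37 C/5% CO2; decreased signal taken as growth inhibition.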
AMA1-RON2 inh – qHTS for Inhibitors of AMA1-RON; Towards Development of Antimalarial Drug Lead: Primary Screen; hit rate 0.2% among 360,000; AID 720542, 2013; Potency, µM (highest dose often 58.2 µM), actives largely listed as inhibitors; AlphaScreen AMA1-biotinylated RON2 peptide binding; further: nearly all actives have a fitted effect of over 45% in size
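AMA1 (3D7) with his tag at 25 nM final met compounds first, then biotinylated RON2 peptide at 25 nM; detection used donor plus acceptor beads, 10 µg/mL apiece, read by AlphaScreen after 30 min at room temperature.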
A number is an active result; – = inactive; ? = inconclusive; · = not tested or not shown; ! = not confirmed by another sample; [ ] = remark or other dose. Sampled rows, rich in hits. Any-hit rate of the full collection: about 9.4%. Unless noted, the call rests on the fitted dose curve; in most records, active means well fitted curve in the direction sought with a large enough effect; inconclusive means small, poorly fitted or top-dose-only effect, or another doubt; inactive means no such curve, though single readings can be large; an effect the other way counts as inactive or inconclusive.

SMILES | SARS PLP yeast | Pf growth 96h | Pf growth 48h | AMA1-RON2 inh
CCn1c(SCC(=O)c2c(N)n(C3CC3)c(=O)[nH]c2=O)nnc1-c1ccccc1OC | – | 8.3µM | ? | –
Cc1ccc(C)c(NC(=O)C(=O)NCCc2c[nH]c3ccccc23)c1 | – | – | – | –
COC(=O)c1c(NC(=O)CN2CCN(c3ccccc3)CC2)c2c(C)cccc2n1C | – | 5.9µM | · | –
O=c1c2ccccc2nc(-c2ccccc2)n1Cc1ccco1 | – | ? | – | –
Cc1ccc(C)c(N(CC(=O)Nc2cc(Cl)ccc2Oc2ccccc2)S(C)(=O)=O)c1 | – | 15µM | ? | –
Cc1nn2c(CN(C(=O)COc3ccccc3)c3ccccc3)nnc2c2ccccc12 | – | – | ? | –
c1cc(-c2nnc3sc(C4CCCCC4)nn23)ccn1 | – | ? | ? | –
Cc1cc(C)c(C#N)c(SCC(=O)c2ccccc2)n1 | – | 4.65µM | – | –
O=P(c1ccccc1)(c1ccccc1)C(c1ccccn1)P(=O)(c1ccccc1)c1ccccc1 | – | 9.3µM | ? | –
CCN(CC)Cc1c(C(=O)N/N=C/c2cccnc2)nnn1-c1nonc1N | – | – | – | –
N#C/C(=C\c1c(Cl)cccc1Cl)c1nn(-c2ccccc2)c(-n2cccc2)c1C#N | – | ? | ? | –
CC12CCC(=O)C=C1CCC1C2CCC2(C)C(c3csc(N)n3)CCC12 (stereo not given) | · | · | · | –
COc1ccc(CNC(=S)N2CCN(S(=O)(=O)c3cccc(F)c3)CC2)cc1 | – | 3.3µM | ? | –
Cc1ccc(S(=O)(=O)N2CCC(C(=O)Nc3ccc(C(C)C)cc3)CC2)cc1 | – | ? | ? | –
Cn1c(=O)n(C)c2cc(S(=O)(=O)NCCOCCO)ccc21 | – | ? | · | –
COc1ccc(Nc2ncc3c(n2)CC(c2ccc(C)cc2)CC3=O)cc1 (stereo not given) | – | ? | ? | –
CN(C)c1ccc(N=Nc2ccccc2Br)cc1 | – | – | – | 11µM
CCC(Oc1cccc(C)c1)C(=O)Nc1ccccc1C(=O)N1CCOCC1 (stereo not given) | – | – | – | –
CCOC(=O)C1=C(C)N=c2s/c(=C\c3ccc(OCC(=O)O)cc3)c(=O)n2C1c1ccc(OC(C)C)cc1 (stereo not given) | – | 0.41µM | ? | –
COC(=O)C1=C(C)NC2=C(C(=O)CCC2)C1c1cccs1 (stereo not given) | – | · | – | ·
CCN(CC)c1ncnc2c1sc1nc(N3CCOCC3)c3c(c12)CCC3 | – | ? | ? | ·
CC(C)(C)C(=O)NCc1ccc(C(=O)CN2C(=O)NC3(CCCC3)C2=O)s1 | – | ? | ? | –
Cc1ccc2nc(SC(C)C(=O)N3CCCCC3)[nH]c2c1 (stereo not given) | – | – | – | –
CC(C)c1ccc(COC(=O)CN2C(=O)NC3(CCCCC3C)C2=O)cc1 (stereo not given) | – | – | ? | –
CCn1cc(C(=O)O)c(=O)c2cnc(N3CCN(C(=S)Nc4ccc(F)cc4)CC3)nc21 | – | 0.93µM | ? | –
SMILES | SARS PLP yeast | Pf growth 96h | Pf growth 48h | AMA1-RON2 inh
Cc1cc(=O)oc(C)c1C(=O)N1CCN(C(c2ccccc2)c2ccccc2)CC1 | – | 9.28µM | 13.1µM | –
O=C(NCc1ccc(C(F)(F)F)cc1)C12CN(Cc3ccccc3)CC1C(c1cccc([N+](=O)[O-])c1)=NO2 (stereo not given) | – | 9.28µM | 9.28µM | –
O=C(Nc1cccc(S(=O)(=O)N2CCCCC2)c1)c1ccc(OCC2CCCO2)cc1 (stereo not given) | – | ? | ? | –
CCN(CC)S(=O)(=O)c1ccc(Nc2cc(C)nc3ncnn23)cc1 | – | ? | 15µM | –
COc1cccc(C(=O)O/N=C(\N)Cc2ccc(Cl)cc2)c1 | – | – | 10µM | –
FC(F)(F)c1cccc(Oc2nc(-c3ccccc3)nnc2C(F)(F)F)c1 | – | – | – | –
Cc1nn2cc(-c3ccccc3)nc2[nH]c1=O | – | 0.66µM | ? | –
C=CCc1cccc(/C=N/NC(=O)C(=O)Nc2ccc(C)cc2)c1O | – | ? | – | –
CC(C)C(C(=O)NCc1ccco1)N(Cc1ccco1)C(=O)CNS(=O)(=O)c1ccc(F)cc1 (stereo not given) | – | ? | ? | –
Cc1c(C(=O)NCc2ccc(F)cc2)c(-c2ccccc2)nn1-c1ccccc1 | – | 5.9µM | · | –
O=C(CC1C(=O)N(c2ccccc2)C(=O)N1Cc1ccco1)Nc1ccccc1 (stereo not given) | – | 15µM | – | –
O=C(Nc1nnc(C2=COCCO2)o1)c1cccc(F)c1 | – | 15µM | ? | –
CCNC(C)Cc1cccc(C(F)(F)F)c1 (stereo not given) | · | 13µM | – | ·
CCOc1ccc(NC(=O)CSc2nc3ccccc3nc2N2CCOCC2)cc1 | – | 12µM | ? | –
Cc1ccc(S(=O)(=O)N2CCC(C(=O)Nc3ccc(S(=O)(=O)N4CCCC4)cc3)CC2)cc1C | – | ? | 12µM | –
CC(=O)c1c[nH]c2ccc(C)cc2c1=O | – | ? | 6.6µM | –
O=C1[C@H]2[C@H](C=CC[C@H]2C(=O)N2CCOCC2)CCN1Cc1ccc(Cl)c(Cl)c1 | · | · | · | –
Cc1cc(/C=C(/C#N)c2nc3ccccc3[nH]2)c(C)n1-c1cccc([N+](=O)[O-])c1 | – | 2.3µM | · | –
CCc1ccc(Nc2cc(C)nc3ncnn23)cc1 | – | – | 3.3µM | –
CCCCn1nc(C(=O)Nc2ccc3c(c2)OCCO3)c2ccccc2c1=O | – | 6.6µM | ? | –
O=C(CCCCCn1c(=O)[nH]c2ccsc2c1=O)N1CCCCC1 | – | ? | 12µM | –
Cc1ccc(C(=O)Nc2cc(C(F)(F)F)ccc2N2CCCCC2)cc1[N+](=O)[O-] | – | – | 13.1µM | –
CCOC(=O)C(=O)N(CC)C1CCS(=O)(=O)C1 (stereo not given) | – | – | – | –
CCN(CC)CCC(=O)N1c2ccccc2Sc2ccc(Cl)cc21 | · | 1.7µM | ? | –
COC(=O)[C@@H]1CCCN1C(=O)CCc1nnc(C2CCCCC2)o1 | – | 17µM | – | –
O=C(COC(=O)CSc1ccc(Br)cc1)NCc1ccco1 | – | – | – | –
O=C1NN(c2ccccc2)C(=O)/C1=C\c1coc2ccc(O)cc2c1=O | – | – | – | –
Cn1c(=S)[nH]c2c(c1=O)C(C)(C)Cc1ccccc1-2 | – | 3.29µM | – | –
CN1CCC(N(C)S(=O)(=O)c2ccc(NC(=O)COc3cccc(Cl)c3)cc2)CC1 | – | 13µM | 9.3µM | –
